POLK inh: inhibitors of human DNA polymerase kappa; purified Pol kappa, fluorescent DNA synthesis assay, 10 min; Potency, µM (highest dose often 107 µM), inactives show at the highest dose activity, negative = inhibition, most hits filed as inhibitors; 400,000 tested, 0.53% active; further: on the % scale 0 is the no-effect control and ±100 the full control effect
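Fluorescent qHTS in 1536-well format: enzyme (10 nM) and compound sat 15 min at room temperature before 50 nM substrate (final) was added. Signal taken at 0 and 10 min; no-enzyme buffer wells were negative controls.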
WRN inhibitor: blocks human WRN helicase; Q14191; WRN helicase unwinding, fluorescent forked duplex, kinetic; Potency, µM (doses to about 114 µM), inactives show at the top dose activity change, negative = inhibition, usual class: inhibitors; 360,000 tested, 0.46% active; AID 651768; further: on the % scale 0 is the no-effect control and ±100 the full control effect; nearly all actives have a fitted effect of over 55% in size
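Kinetic fluorescence helicase assay: unwinding of a quenched forked DNA duplex (100 nM final) with 2 mM ATP final raises red fluorescence (525/598 nm). Compounds sat 15 min at room temperature with 20 nM WRN beforehand.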
POLB inh: DNA polymerase beta (human) inhibition. P06746. Pol beta primer extension/strand displacement, fluorescence kinetic. Potency, µM (highest dose often 114 µM), for the others: at the top dose activity change, negative = inhibition, actives largely listed as inhibitors. 340,000 tested, 1.3% active; further: on the % scale 0 is the no-effect control and ±100 the full control effect
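Pol beta (10 nM) and compounds were preincubated 15 min at room temperature, then 50 nM substrate (final) started primer extension/strand displacement. Reads were taken at 0 and 10 min; concentration-response data were fitted to a four-parameter Hill equation.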
POLI inh: inhibitors of human DNA polymerase iota | Potency, µM (top dose mostly 115 µM), for the others: at the top dose activity, negative = inhibition, hits mostly inhibitors | 390,000 tested, 1% active | Pol iota fluorescent replication assay, 10 min | Q9UNA4
Target sequence (Q9UNA4 whole entry, looked up): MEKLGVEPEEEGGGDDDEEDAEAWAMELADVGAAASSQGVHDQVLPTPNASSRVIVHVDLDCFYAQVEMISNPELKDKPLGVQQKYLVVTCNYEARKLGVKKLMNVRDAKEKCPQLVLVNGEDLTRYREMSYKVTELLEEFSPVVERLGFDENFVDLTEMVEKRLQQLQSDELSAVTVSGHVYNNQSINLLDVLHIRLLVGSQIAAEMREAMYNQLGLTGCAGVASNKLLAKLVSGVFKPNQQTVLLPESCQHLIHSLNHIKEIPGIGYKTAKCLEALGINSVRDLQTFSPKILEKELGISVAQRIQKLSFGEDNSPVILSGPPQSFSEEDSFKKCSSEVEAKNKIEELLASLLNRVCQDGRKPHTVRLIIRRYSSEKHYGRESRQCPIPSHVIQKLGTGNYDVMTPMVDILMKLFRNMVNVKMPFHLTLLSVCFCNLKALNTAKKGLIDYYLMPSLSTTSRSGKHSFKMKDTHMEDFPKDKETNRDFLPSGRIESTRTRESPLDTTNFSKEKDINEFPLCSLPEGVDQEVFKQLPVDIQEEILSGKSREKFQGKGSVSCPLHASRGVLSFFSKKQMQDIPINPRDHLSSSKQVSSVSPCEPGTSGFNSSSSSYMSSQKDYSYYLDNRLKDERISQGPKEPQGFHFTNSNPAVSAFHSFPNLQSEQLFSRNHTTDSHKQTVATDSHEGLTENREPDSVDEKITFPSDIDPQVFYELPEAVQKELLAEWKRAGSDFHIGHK
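Fluorescent replication assay read twice, at 0 min and 10 min after adding 50 nM (final) substrate. Enzyme (10 nM) and compounds were first incubated 15 min at room temperature; enzyme-free buffer wells were negative controls.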
Pol eta inh: DNA polymerase eta (human) inhibition; recombinant Pol eta, fluorescent DNA replication assay; AID 588591; 390,000 tested, 1.2% active; Potency, µM (highest dose often 114 µM), for inactives: top-dose activity change, negative = inhibition, actives largely listed as inhibitors; Q9Y253; further: on the % scale 0 is the no-effect control and ±100 the full control effect
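Pol eta (10 nM) was preincubated with compounds for 15 min at room temperature, after which fluorescent replication substrate (50 nM final) was added to start the reaction. Fluorescence was read kinetically at 0 and 10 min.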
L3MBTL1 inh: blocks human L3MBTL1; Potency, µM (doses to about 57.1 µM), inactives show at the top dose activity, negative = inhibition, usual class: inhibitors; AlphaScreen L3MBTL1–H3K9me1 peptide binding; AID 485360; 230,000 tested, 0.66% active; further: on the % scale 0 is the no-effect control and ±100 the full control effect; nearly all actives have a fitted effect of over 60% in size
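Displacement of a biotinylated histone H3(1-15) peptide monomethylated at Lys9 (75 nM) from L3MBTL1 (50 nM) was measured by AlphaScreen after a 30 min room-temperature compound incubation; cefsulodin titration served as intraplate control.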
An asterisk follows results filed as active; ? = inconclusive; . = not tested or not shown; [ ] = dose if it differs, or a comment. Compounds with a hit are over-represented: about 2.5% of the library has one in this group of screens. The call rests on the fitted dose curve; in most records, active means well fitted curve in the direction sought with a large enough effect; inconclusive means small, poorly fitted or top-dose-only effect, or another doubt; inactive means no such curve, though single readings can be large; an effect the other way counts as inactive or inconclusive. Potency means the concentration at half of the fitted maximal effect.

SMILES	POLK inh	WRN inhibitor	POLB inh	POLI inh	Pol eta inh	L3MBTL1 inh
O=C(O)C1CC(O)CN1c1nc(Cl)ccc1[N+](=O)[O-] (stereo not given)	-25%	-1%	-23%	44%	-1%	3%
COc1cc(NC(=S)NCCC(c2ccccc2)c2ccccc2)cc(OC)c1	?	40µM*	30%	89µM*	?	-14%
Brc1ccc(-c2nn3c(-c4ccncc4)nnc3s2)o1	.	.	-5%	.	.	-3%
O=C(Nc1sc2c(c1C(=O)O)CCCC2)c1cccs1	-8%	-12%	?	?	?	-8%
CCN1C(=O)S/C(=C/c2c(OCc3ccc(C(=O)O)cc3)ccc3ccccc23)C1=O	-6%	-17%	50µM*	-2%	-14%	-5%
O=C(O)c1ccc(Cl)c(NC(=S)NC(=O)c2cccc(COc3ccccc3)c2)c1	5%	-15%[11.6 µM]	25µM*	78%	45µM*	.
O=C(COC(=O)c1cc([N+](=O)[O-])ccc1NCCO)Nc1cccnc1Cl	-5%	5%	.	25%	-15%	4%
C[N+]1(CC(=O)NNc2c3ccccc3nc3ccccc23)CCOCC1	.	.	25µM*	.	.	-5%
COc1cc(CNC(C)(C)CO)cc(Br)c1OCc1ccccc1	-7%	-4%	28%	63%	-9%	10%
CN(C)c1ccc(N=Nc2ccccc2C(=O)OCC(=O)N(C)C2CCCCC2)cc1	0%	-13%	-12%	-9%	-18%	28µM*
O=C(CSc1nncc2ccccc12)Nc1cccc(C(=O)O)c1	0%	-3%	19%	?	-22%	.
O=C(NN=Cc1c(O)ccc2ccccc12)c1ccc2c(c1)OCO2	-1%	5%	.	0%	-5%	3%
CN(CC(=O)Nc1cccc(F)c1)C(=O)CSc1ccccc1F	-18%	-19%	45µM*	?	-16%	.
O=C1CCCC2=C1C(c1ccc(Br)cc1)c1c([nH]c(=S)[nH]c1=O)N2 (stereo not given)	-31%	-3%	-21%	?	-10%	-16%
COC(=O)c1ccn(CC(=O)NC2CCCCC2)n1	-21%	-1%	40µM*	-20%	?	.
Cc1nc2cc(N=NC3=C(O)CCCC3=O)ccc2s1	-28%	-5%	-26%	50µM*	-16%	-26%
COc1ccc(CNC(=O)/C=C/c2ccc(S(=O)(=O)N3CCOCC3)cc2)cc1	-4%	11%	4%	84%	11%	-3%
O=C(CSc1nc2c(sc3ccccc32)c(=O)n1CCO)NCc1ccco1	?	?	45µM*	?	?	-13%
Cc1ccc(NC(=O)CSc2nc(-c3ccco3)nc3cc(=O)[nH]n23)cc1C	?	.	40µM*	?	?	.
Cc1ccc(S(=O)(=O)N(C)C[C@H]2OCCCC[C@@H](C)Oc3ccc(N(C)C)cc3C(=O)N([C@H](C)CO)C[C@@H]2C)cc1	.	3%	.	.	-17%	.
Cc1noc(C)c1-c1nc(CS(=O)(=O)c2ccc(Cl)cc2)no1	-6%	-6%	19%	48%	-20%	-2%
C[C@@](N)(Cc1ccc(O)cc1)C(=O)O	-8%[60.1 µM]	.	.	.	.	.
COCc1c(Br)c(C)nc(OCC(=O)N/N=C/c2ccco2)c1C#N	-2%[60.1 µM]	-12%	18µM*	?	20%	.
Cc1ccc(C(=O)c2c(C)oc3c2C(=O)C(=O)c2ccccc2-3)cc1	-4%	-35%	-25%	-45%	45µM*	?
CCc1nnc(NS(=O)(=O)c2ccc(NC(=S)Nc3ccc(F)cc3)cc2)s1	-15%	5%	42%	-10%	-5%	2%
SMILES	POLK inh	WRN inhibitor	POLB inh	POLI inh	Pol eta inh	L3MBTL1 inh
NC(=O)c1cccc(-c2ccnc3c2CC(C(=O)NCc2ccc(F)c(F)c2)O3)c1 (stereo not given)	.	4%	.	.	.	.
O=C(O)c1cccc(NC(=S)NC(=O)c2ccc(-c3ccccc3)cc2)c1	-8%	0%	18%	31%	-13%	-10%
O=C1C=C(c2ccc(C(=O)O)c(Cl)c2)C[C@@H](c2ccc3c(c2)OCO3)C1	?	-3%[11.6 µM]	.	?	50µM*	-16%
CCCCCCSc1nc(O)c(C2OC(=O)c3c2ccc(OC)c3OC)c(=O)n1-c1ccccc1 (stereo not given)	-27%	-29%[57.1 µM]	-20%	?	18µM*	.
CN(CC(=O)Nc1cccc(F)c1)C(=O)c1ccc(COc2ccccc2)cc1	1%	1%[11.6 µM]	.	79µM*	-16%	14%
COc1cc(/C=C2\SC(=Nc3ccccc3OC)NC2=O)ccc1O	-10%	-11%	15%	-10%	-26%	-4%
CC1=NN(c2ccccc2)C(=O)/C1=C/C=C/C=C/N(C)C	?	?	?	45µM*	-25%	.
Cc1ccc(-c2cc(C(=O)Nc3ccccc3C)c3ccccc3n2)o1	-8%	-23%	10µM*	0%	?	?
O=C(CCn1cccc1)NCc1ccc2c(c1)OCO2	?	-22%[57.1 µM]	50µM*	?	?	-13%
CC1=[N+](C)c2c(ccc3cccnc23)C1(C)C	-11%	56µM*	25µM*	53%	-12%	?
CCN(CC)C(=O)C(=O)Nc1ccc(OCc2ccccc2)cc1	-7%	-17%	1%	59%	-2%	3%[11.4 µM]
O=C(N/N=C/c1cc(Cl)ccc1O)c1ccncc1	-4%	5%	0%	23%	?	25µM*
COc1cc(/C=C2/SC(=S)N(Cc3ccccc3)C2=O)ccc1O	?	8.9µM*	10µM*	40µM*	?	?
Cc1ccc(NC(=O)c2ccco2)c(NC(=O)C2CCCO2)c1 (stereo not given)	10%[60.1 µM]	2%	40%	-12%	-19%	-2%[11.4 µM]
O=C(O)C1C2C=CC(C2)C1C(=O)Nc1ccccc1Br (stereo not given)	-4%	-12%[11.6 µM]	89µM*	-11%	?	-13%
CCN(CC)C(=O)/C(=C/c1cn(S(=O)(=O)N(C)C)c2ccccc12)NC(=O)c1ccc(OC)cc1	-2%	6%	-21%	95%	-13%	.
CC(=O)n1cc(N(C(=O)CCl)c2ccc([N+](=O)[O-])cc2)c2ccccc21	-1%	-9%	-11%	?	40µM*	-8%
CCCOc1ccc(C2NC(=S)NC(C)=C2C(=O)c2ccccc2)cc1OC (stereo not given)	-5%[60.1 µM]	-2%	-16%	-14%	-8%	-8%
CS(=O)(=O)c1ccc(Cl)c(NC(=O)C2CC(=O)N(Cc3ccco3)C2)c1 (stereo not given)	?	1%[11.6 µM]	.	79µM*	-26%	?
